Assay results taken from PubChem BioAssay (Tox21).
Records with an inconclusive call do not appear. Active and inactive are the calls of the source. Unless noted, calls come from the whole dose curve; as a rule, active = well fitted curve in the direction sought with a large enough effect in the repeat runs; inconclusive = weak or mixed curves; inactive = no such curve, though single readings can be large; an effect the other way counts as inactive or inconclusive.

Columns and labels:
[1] = qHTS assay to identify small molecule agonists of the peroxisome proliferator-activated receptor delta (PPARd) signaling pathway - cell viability counter screen (AID 743211); note: nearly all actives have a fitted effect of over 55% in size; note: potency is the fitted concentration of half-maximal effect
How it was run: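 Viability of GeneBLAzer PPARd UAS-bla HEK293H cells was assessed after 17 h compound incubation at 37C, using CellTiter-Glo reagent added after the reporter read and luminescence recorded 30 min later.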

[2] = molecular target: Peroxisome proliferator-activated receptor delta (Homo sapiens) (UniProt Q03181); assay: qHTS assay to identify small molecule agonists of the peroxisome proliferator-activated receptor delta (PPARd) signaling pathway (AID 743212; calls by dose curve)
Chain of Peroxisome proliferator-activated receptor delta (Homo sapiens) (Q03181 whole entry, looked up): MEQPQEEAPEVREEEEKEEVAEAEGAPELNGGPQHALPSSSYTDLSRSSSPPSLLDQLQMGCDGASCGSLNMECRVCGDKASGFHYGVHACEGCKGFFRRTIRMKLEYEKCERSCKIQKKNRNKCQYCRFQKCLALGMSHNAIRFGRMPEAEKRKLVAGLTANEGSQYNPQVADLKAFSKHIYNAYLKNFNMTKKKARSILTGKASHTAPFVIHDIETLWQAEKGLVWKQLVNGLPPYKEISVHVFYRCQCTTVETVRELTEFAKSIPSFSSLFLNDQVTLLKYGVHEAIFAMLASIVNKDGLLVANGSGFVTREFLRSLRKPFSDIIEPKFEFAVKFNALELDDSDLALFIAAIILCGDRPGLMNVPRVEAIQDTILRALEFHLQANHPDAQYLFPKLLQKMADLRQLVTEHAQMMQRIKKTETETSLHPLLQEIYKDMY
How it was run: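 HEK293H PPARd-bla cells; 5 h preincubation 37 C/5% CO2; compound (DMSO) 37 C; LiveBLAzer B/G FRET substrate 2 h RT; fluorescence intensity.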

[3] = qHTS assay to identify small molecule antagonists of the peroxisome proliferator-activated receptor delta (PPARd) signaling pathway - cell viability counter screen (AID 743213); note: nearly all actives have a fitted effect of over 50% in size; note: potency is the fitted concentration of half-maximal effect
How it was run: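 Viability counter-screen, qHTS format: PPARd-bla HEK293H, L165041 300 nM final, 17 h compound exposure at 37 C, CellTiter-Glo luminescence after 30 min RT.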

[4] = molecular target: Peroxisome proliferator-activated receptor delta (Homo sapiens) (UniProt Q03181); assay: qHTS assay to identify small molecule antagonists of the peroxisome proliferator-activated receptor delta (PPARd) signaling pathway (AID 743215; active = well fitted inhibition curve with a large enough effect in the signal ratio in the repeat runs, not every such curve was filed as active; the % refers to the signal ratio;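 note: cells stimulated with agonist L165041 at 300 nM final during compound exposure; series mostly up to about 62 µM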)
How it was run: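 With L165041 present at 300 nM final, compounds were incubated 17 h at 37 C on PPARd UAS-bla HEK293H cells. A FRET-based beta-lactamase substrate was then applied for 2 h at room temperature and fluorescence intensity recorded.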

[5] = qHTS assay to identify small molecule antagonists of the farnesoid-X-receptor (FXR) signaling pathway - cell viability counter screen (AID 743221; active = well fitted cell-killing curve with a large enough effect in the repeat runs, not every such curve was filed as active; note: nearly all actives have a fitted effect of over 50% in size)
How it was run: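 Quantitative HTS of the Tox21 10K library run in parallel with the beta-lactamase reporter read. HEK 293T cells carrying a UAS-driven bla reporter got compound and 50 uM CDCA (final) for 16 h; ATP-based luminescence followed.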

[6] = molecular target: Vitamin D3 receptor (Homo sapiens) (UniProt P11473); assay: qHTS assay to identify small molecule agonists of the vitamin D receptor (VDR) signaling pathway (AID 743222; calls by dose curve)
Chain of Vitamin D3 receptor (Homo sapiens) (P11473 whole entry, looked up): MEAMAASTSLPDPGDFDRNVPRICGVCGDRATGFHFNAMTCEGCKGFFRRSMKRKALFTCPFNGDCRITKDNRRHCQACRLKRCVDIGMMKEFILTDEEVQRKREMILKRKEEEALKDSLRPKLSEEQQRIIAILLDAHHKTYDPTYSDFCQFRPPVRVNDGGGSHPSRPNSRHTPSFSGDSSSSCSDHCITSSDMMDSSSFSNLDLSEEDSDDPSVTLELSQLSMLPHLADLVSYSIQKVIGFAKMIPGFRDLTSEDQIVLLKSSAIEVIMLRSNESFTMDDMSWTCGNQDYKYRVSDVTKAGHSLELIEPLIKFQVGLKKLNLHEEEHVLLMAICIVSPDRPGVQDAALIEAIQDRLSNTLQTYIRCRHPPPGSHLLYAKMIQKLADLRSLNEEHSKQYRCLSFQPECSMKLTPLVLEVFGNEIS
How it was run: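 VDR-bla cells were seeded, left 4 h, treated with compounds in DMSO for 16 h, incubated 2 h at RT with B/G FRET substrate, and read for fluorescence.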

[7] = molecular target: Vitamin D3 receptor (Homo sapiens) (UniProt P11473); assay: qHTS assay to identify small molecule antagonists of the vitamin D receptor (VDR) signaling pathway (AID 743223; active = well fitted inhibition curve with a large enough effect in the signal ratio in the repeat runs, not every such curve was filed as active; the % refers to the signal ratio)
How it was run: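 Fluorescence from LiveBLAzer B/G FRET substrate, read after 2 h at room temperature, reflects beta-lactamase reporter activity in VDR-bla cells treated 16 h at 37C with compounds and agonist 1alpha,25-dihydroxyvitamin D3 (3 nM final).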

[8] = qHTS assay to identify small molecule agonists of the farnesoid-X-receptor (FXR) signaling pathway - cell viability counter screen (AID 743218); note: nearly all actives have a fitted effect of over 45% in size; note: potency is the fitted concentration of half-maximal effect
How it was run: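 After 16 h at 37 C with test compounds, FXR-bla HEK 293T cells were given LiveBLAzer B/G substrate for 2 h at RT and then CellTiter-Glo; luminescence was taken after 30 min.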

[9] = molecular target: Bile acid receptor (Homo sapiens) (UniProt Q96RI1); assay: qHTS assay to identify small molecule agonists of the farnesoid-X-receptor (FXR) signaling pathway (AID 743220; active = well fitted activation curve with a large enough effect in the signal ratio in the repeat runs, not every such curve was filed as active; the % refers to the signal ratio)
Chain of Bile acid receptor (Homo sapiens) (Q96RI1 whole entry, looked up): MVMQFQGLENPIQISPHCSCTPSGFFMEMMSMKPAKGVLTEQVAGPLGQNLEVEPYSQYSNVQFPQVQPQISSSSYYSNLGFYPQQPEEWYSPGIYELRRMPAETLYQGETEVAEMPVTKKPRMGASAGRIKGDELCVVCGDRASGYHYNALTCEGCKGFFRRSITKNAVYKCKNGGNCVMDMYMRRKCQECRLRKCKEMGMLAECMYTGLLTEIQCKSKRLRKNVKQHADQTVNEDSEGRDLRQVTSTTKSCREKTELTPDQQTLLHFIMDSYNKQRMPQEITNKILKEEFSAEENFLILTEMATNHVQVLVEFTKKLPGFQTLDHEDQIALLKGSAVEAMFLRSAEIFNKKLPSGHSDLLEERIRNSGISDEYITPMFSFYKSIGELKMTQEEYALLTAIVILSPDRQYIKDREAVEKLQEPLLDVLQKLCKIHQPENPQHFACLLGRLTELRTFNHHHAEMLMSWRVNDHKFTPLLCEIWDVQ
How it was run: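 Beta-lactamase reporter under UAS control in GeneBLAzer FXR HEK 293T cells (5000/well) measured with LiveBLAzer FRET substrate after 2 h at room temperature. Compound exposure lasted 16 h at 37C.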

[10] = molecular target: Bile acid receptor (Homo sapiens) (UniProt Q96RI1); assay: qHTS assay to identify small molecule antagonists of the farnesoid-X-receptor (FXR) signaling pathway (AID 743217; active = well fitted inhibition curve with a large enough effect in the signal ratio in the repeat runs, not every such curve was filed as active; the % refers to the signal ratio)
How it was run: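 In this cell-based antagonist screen, inhibition of CDCA-driven (50 uM final) UAS-beta-lactamase expression in HEK 293T cells was measured by FRET fluorescence following 16 h compound exposure at 37 °C.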

Measured: Potency

CCOC(=S)SSC(=S)OCC
not listed: [8] | [9] | [10]
inactive: all other assays above

O=C(O)COC(=O)Cc1ccccc1Nc1c(Cl)cccc1Cl
not listed: [9] | [10]
inactive: all other assays above

CCOC(=O)C1=C(C)NC(C)=C(C(=O)OC)C1c1cccc([N+](=O)[O-])c1 (configuration not stated)
not listed: [9] | [10]
inactive: all other assays above

Cc1ccccc1N=Nc1ccc(N=Nc2c(O)ccc3ccccc23)c(C)c1
inactive: [1] | [2] | [3] | [4] | [8] | [5]

O=C(/C=C/c1ccc(O)c(O)c1)O[C@@H]1C[C@](O)(C(=O)O)C[C@@H](O)[C@H]1O
inactive: [1] | [2] | [3] | [4] | [5]

c1ccc(OCc2ccc(CCCN3CCOCC3)cc2)cc1
not listed: [5] | [9] | [10]
inactive: all other assays above

Nc1nc(CC(=O)O)cs1
not listed: [9] | [10]
inactive: all other assays above

O=C(Cl)c1c(Cl)cccc1Cl
not listed: [9] | [10]
inactive: all other assays above

C=CC[N+]1([C@H]2C[C@H]3[C@@H]4CC[C@H]5C[C@H](OC(C)=O)[C@@H](N6CCCCC6)C[C@]5(C)[C@H]4CC[C@]3(C)[C@H]2OC(=O)CC)CCCCC1
not listed: [9] | [10]
inactive: all other assays above

CCN(CC)CCNC(C(=O)OCCC(C)C)c1ccccc1 (configuration not stated)
not listed: [5] | [9] | [10]
inactive: all other assays above

Cc1occc1S
not listed: [9] | [10]
inactive: all other assays above

CCCCOCCOCCOCCOCCO
inactive: [1] | [2] | [3] | [4] | [5] | [6]

C1=Cc2ccccc2C1
not listed: [9] | [10]
inactive: all other assays above

CC(=O)N(O)CCCCCNC(=O)CCC(=O)N(O)CCCCCNC(=O)CCC(=O)N(O)CCCCCN
not listed: [8] | [9] | [10]
inactive: all other assays above

CCN(CC)C(C)=O
not listed: [8] | [9] | [10]
inactive: all other assays above

CC(=O)c1ccc2c(c1)[C@H](NC(=O)c1ccc(F)cc1)[C@@H](O)C(C)(C)O2
not listed: [7] | [9] | [10]
inactive: all other assays above

N#CCCNCCC#N
not listed: [7] | [9] | [10]
inactive: all other assays above

Cc1cccc(Oc2ccccc2)c1
not listed: [9] | [10]
inactive: all other assays above

CCOc1nc2cccc(C(=O)O)c2n1Cc1ccc(-c2ccccc2-c2nn[nH]n2)cc1
inactive: [1] | [2] | [3] | [4] | [5]

O=c1c2ccccc2nnn1CCl
not listed: [9] | [10]
inactive: all other assays above

N[C@H]1C(O)O[C@H](CO)[C@H](O)[C@@H]1O (some centres not stated)
not listed: [9] | [10]
inactive: all other assays above

CC(C)(C)c1ccc(OCC2CO2)cc1 (configuration not stated)
not listed: [4] | [9] | [10]
inactive: all other assays above

COC(=O)C(C)=O
not listed: [4] | [9] | [10]
inactive: all other assays above

CCc1nn(C2CCCCC2)c2cc(C3(C#N)CCC(C(=O)O)CC3)ccc12 (configuration not stated)
not listed: [4] | [10]
inactive: all other assays above

CC(C)CC=O
not listed: [4] | [7]
inactive: all other assays above

CC(=O)OC/C=C/c1ccccc1
not listed: [4] | [8]
inactive: all other assays above

CC1CCc2cc(F)cc3c(=O)c(C(=O)O)cn1c23 (configuration not stated)
not listed: [4] | [6] | [7]
inactive: all other assays above

CC(Cc1cccc(C(F)(F)F)c1)NCCOC(=O)c1ccccc1 (configuration not stated)
active: [1] 21.1 µM | [3] 18.8 µM | [8] 21.1 µM
inactive: [2]

O=C(NS(=O)(=O)/C=C/c1cccs1)c1ccc(F)cc1Br
not listed: [4]
inactive: all other assays above

O=CNc1ccccc1
not listed: [4]
inactive: all other assays above

O=C(NN1CCCC1)NS(=O)(=O)c1ccc(Cl)cc1
not listed: [4]
inactive: all other assays above

O=C(O)C(c1ccc(Cl)cc1)c1ccc(Cl)cc1
not listed: [4] | [5] | [7]
inactive: all other assays above

CCCCOC(=O)c1ccccc1C(=O)OCC(CC)CCCC (configuration not stated)
inactive: [1] | [2] | [3] | [8] | [9] | [6]

CCCCC(CC)(CO)CO
not listed: [4]
inactive: all other assays above

CCCOc1ccc2nc(NC(=O)OC)[nH]c2c1
inactive: [1] | [2] | [3] | [8] | [5] | [6]

CC(=O)[C@@]1(O)CC[C@H]2[C@@H]3C[C@H](C)C4=CC(=O)CC[C@]4(C)[C@H]3CC[C@@]21C
inactive: [1] | [2] | [3] | [8] | [5] | [6]

CCC(C)N(C)C(=O)c1cc2ccccc2c(-c2ccccc2Cl)n1 (configuration not stated)
inactive: [1] | [2] | [3] | [8] | [5]

Cc1ccc(C(C)c2ccc(C)c(C)c2)cc1C
not listed: [4] | [9] | [10]
inactive: all other assays above

O=C1Nc2cc(Cl)ccc2Oc2ccccc21
not listed: [4]
inactive: all other assays above

Cl/C(=C\n1cncn1)c1ccc(Cl)cc1Cl
inactive: [1] | [2] | [3] | [8] | [5]

CCOC(=O)CC(C)C
inactive: [1] | [2] | [3] | [8] | [5] | [6]

Nc1nc(N)c(-c2ccccc2)s1
not listed: [4] | [6] | [7]
inactive: all other assays above

CCOc1ccc(NC(=O)CC(C)=O)cc1
inactive: [1] | [2] | [3] | [8] | [5] | [6]

CC1(C)[C@H]2CC[C@]1(C)[C@H](O)C2
inactive: [1] | [2] | [3] | [8] | [5]

CC[C@H](C)[C@@H](C(=O)O)n1sc2ccccc2c1=O
not listed: [4] | [8]
inactive: all other assays above

C=C(C)C(=O)OCCN(C)C
inactive: [1] | [2] | [3] | [8] | [5] | [6]

CCOc1ccc2[nH]cc(C(=O)NCc3ccccc3)c(=O)c2n1
not listed: [4] | [7] | [8]
inactive: all other assays above

CC(C)c1ccc2c(C(C)C)cc(C(C)C)c(S(=O)(=O)O)c2c1
not listed: [4] | [7]
inactive: all other assays above

O=C(Cl)c1ccc([N+](=O)[O-])cc1
inactive: [1] | [2] | [3] | [8] | [5]

CC(C)c1ccccc1C(C)C
not listed: [4] | [9] | [10]
inactive: all other assays above

CC(C)CCCC(C)CCO (configuration not stated)
not listed: [4] | [6]
inactive: all other assays above

Cc1cc(NC(=O)C(=O)O)cc(C)c1Oc1ccc(O)c2c1CCC2
not listed: [4] | [7]
inactive: all other assays above

O=C(CC(=O)c1ccccc1)c1ccccc1
not listed: [4]
inactive: all other assays above

COc1cc(C(C)(C)C)c(O)c(C(C)(C)C)c1
not listed: [4]
inactive: all other assays above

CC(C)(C)c1cc(CCC(=O)OCC(COC(=O)CCc2cc(C(C)(C)C)c(O)c(C(C)(C)C)c2)(COC(=O)CCc2cc(C(C)(C)C)c(O)c(C(C)(C)C)c2)COC(=O)CCc2cc(C(C)(C)C)c(O)c(C(C)(C)C)c2)cc(C(C)(C)C)c1O
not listed: [4]
inactive: all other assays above

CC(=O)O[C@H]1C[C@@H]2CC[C@@H]3[C@H](CC[C@@]4(C)[C@H]3C[C@H]([N+]3(C)CCCCC3)[C@@H]4OC(C)=O)[C@@]2(C)C[C@@H]1N1CCCCC1
not listed: [4] | [6] | [7]
inactive: all other assays above

Cn1c(N)nc2nc[nH]c2c1=O
not listed: [4]
inactive: all other assays above

Cc1c(Cn2ccnc2)c2ccccc2n1CCC(=O)O
inactive: [1] | [2] | [3] | [8] | [5] | [6]

C1CCC2OC2C1 (configuration not stated)
not listed: [4] | [9] | [10]
inactive: all other assays above

CC1=CC(=O)/C(=C(/C)O)C(=O)O1
not listed: [4] | [7]
inactive: all other assays above

CN1CCC(OC(c2ccccc2)c2ccccc2)CC1
not listed: [3] | [4] | [7]
inactive: all other assays above

O=C(c1ccc(O)cc1)c1ccc(O)cc1
inactive: [1] | [2] | [8] | [5] | [6]

CCCCOc1cc(C(=O)OCCN(CC)CC)ccc1N
not listed: [2] | [4]
inactive: all other assays above
